Rows were chosen to be rich in hits. Some 1.6% of all compounds tested hit in one or more screens of this group.
KCNQ2 pot = enhances the rat KCNQ2 potassium channel. 0.54% of 310,000 active. B-score at 10 µM. CHO-K1 KCNQ2, FluxOR thallium flux fluorescence; stronger effect = higher value. AID 2239;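 active means fluorescence ratio B-score at least 3 SD of library B-scores, with initial fluorescence B-score within 3 of them, cut at about 5.3 in these data; same plate scores as AID 2156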;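 further: B-score of peak minus minimum over baseline fluorescence ratio after K+ and Tl+ stimulus; positive B-score means potentiation of KCNQ2 with more thallium influx and brighter signal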
Target sequence (O88943 whole entry, looked up): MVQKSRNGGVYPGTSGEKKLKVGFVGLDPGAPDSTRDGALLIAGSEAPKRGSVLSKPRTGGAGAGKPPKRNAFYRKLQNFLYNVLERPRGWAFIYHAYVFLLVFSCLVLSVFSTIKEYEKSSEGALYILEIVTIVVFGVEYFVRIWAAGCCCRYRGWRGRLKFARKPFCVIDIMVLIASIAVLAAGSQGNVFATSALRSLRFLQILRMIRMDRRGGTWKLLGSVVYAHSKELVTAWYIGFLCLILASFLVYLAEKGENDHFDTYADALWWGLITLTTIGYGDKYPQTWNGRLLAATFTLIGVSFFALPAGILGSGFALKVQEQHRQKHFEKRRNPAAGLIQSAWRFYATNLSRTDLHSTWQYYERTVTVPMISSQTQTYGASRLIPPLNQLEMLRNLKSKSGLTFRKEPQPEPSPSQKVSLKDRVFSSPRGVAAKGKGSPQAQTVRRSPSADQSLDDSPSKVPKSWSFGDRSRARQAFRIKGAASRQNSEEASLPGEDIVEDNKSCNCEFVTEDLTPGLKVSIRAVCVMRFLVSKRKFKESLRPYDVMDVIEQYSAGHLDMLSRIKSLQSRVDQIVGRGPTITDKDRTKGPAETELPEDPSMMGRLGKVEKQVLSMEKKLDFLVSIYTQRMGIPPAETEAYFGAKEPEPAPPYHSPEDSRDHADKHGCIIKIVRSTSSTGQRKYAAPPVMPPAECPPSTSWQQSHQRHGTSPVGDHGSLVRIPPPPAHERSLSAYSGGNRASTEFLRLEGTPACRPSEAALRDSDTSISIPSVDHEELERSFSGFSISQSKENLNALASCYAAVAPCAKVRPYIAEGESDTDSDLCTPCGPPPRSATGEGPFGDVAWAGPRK
KCNQ2 block = KCNQ2 (rat) channel inhibition. O88943. CHO-K1 KCNQ2, FluxOR thallium flux, 20 min; stronger effect = lower value. B-score at 10 µM. 1.1% of 310,000 active;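 active means fluorescence ratio B-score at most minus 3 library SDs, with starting brightness B-score within 2 library SDs, cut at about -5.5 in these data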
* marks the source's active call; other numbers are inactive results; i = inactive; . = no result given.

SMILES | KCNQ2 pot | KCNQ2 block
COc1ccc(C(CNC(=O)C(C)Oc2ccc(Br)cc2)N2CCOCC2)cc1 (stereo not given) | . | i
O=c1c2cnn(-c3ccccc3)c2nc(-c2cccs2)n1-c1cccc(Cl)c1 | -7.55 | -7.55*
CCOC(=O)CC1(NC(=O)C2CCC(=O)N(CCc3ccccc3)C2)CCCCC1 (stereo not given) | -6.35 | -6.35*
CN1CCN(NC(=O)c2ccc(Br)s2)CC1 | . | i
Nc1ccc(C(=O)N/N=C2\CCCc3c2[nH]c2ccccc32)cc1 | 0.77 | i
Cc1ccc(CSc2nc3ccsc3c(=O)n2Cc2ccccn2)cc1 | -6.21 | -6.21*
N#CC1=C(N)NC(SCC(=O)c2ccc(Cl)cc2)=C(C#N)C12CCCC2 | . | i
COC(=O)C1=C(N)c2c(F)cccc2C1(C#N)c1ccc(F)cc1 (stereo not given) | . | i
CCOc1ccc(-c2nc[nH]c2[N+](=O)[O-])cc1 | . | i
COc1ccc(-n2nc(C(=O)NCC(=O)N3CCC(C)CC3)c3ccccc3c2=O)c(OC)c1 | . | i
COc1ccc(CN2CCN(Cc3ccc(CO)o3)CC2CCO)cc1C (stereo not given) | 0.17 | i
O=C(Nc1ccc2ccccc2c1)C(c1ccccc1)C1CCCC1 (stereo not given) | -5.7 | -5.7*
CC(C)CC(NC(=O)OC(C)(C)C)C(=O)O (stereo not given) | . | i
CCOP(=O)(c1ccccc1)c1nc(-c2ccccc2Cl)oc1N1CCCCC1 (stereo not given) | -5.61 | -5.61*
Cc1ccc(CNC(=O)CCC(=O)Nc2nnc(C(C)C)s2)cc1 | 0.4 | i
COc1cccc(/C=N/NC(=O)c2ccc([N+](=O)[O-])cc2Cl)c1O | 7.73* | i
Cc1onc(-c2c(F)cccc2Cl)c1C(=O)Nc1nnc(C(F)(F)F)s1 | 0.89 | i
Cc1ccccc1NC(=O)Cc1nc(COC(=O)CCNS(=O)(=O)c2ccccc2)cs1 | 1.34 | i
Cc1nn2c(N3CCN(C(=O)c4ccco4)CC3)cc(C(C)(C)C)nc2c1-c1ccccc1 | -6.51 | -6.51*
Cc1ccc(-c2nn(-c3ccccc3)cc2NC(=O)c2ccccc2)cc1 | -5.71 | -5.71*
CN(C)S(=O)(=O)c1ccc(NC(=O)C2CC(=O)N(Cc3ccccc3Cl)C2)cc1 (stereo not given) | 0.51 | i
C/C(=N\NS(=O)(=O)c1c(C)cc(C)cc1C)c1ccncc1 | . | i
O=C(O)c1ccc(NC(=S)Nc2ccccc2)cc1 | 0.06 | i
Cc1cccc(N2C(=O)c3ccc(C(=O)Nc4ccccn4)cc3C2=O)c1 | 0.05 | i
COc1ccc(C(=O)NC(C)C2CC3CCC2C3)c(OC)c1 (stereo not given) | . | i
SMILES | KCNQ2 pot | KCNQ2 block
CCOc1cc(CNCCSc2nnnn2C)cc(Br)c1OCc1ccccc1 | . | i
CCN1CCN(c2nnc(-c3ccc(C)cc3)c3ccccc23)CC1 | 0.61 | i
O=C(Nc1cc(Sc2nc3ccccc3s2)cc([N+](=O)[O-])c1)c1ccccc1F | -6.03 | -6.03*
CCN1CCN(S(=O)(=O)c2cc(OCC(=O)NC3CCCCC3)c(C)cc2Cl)CC1 | 10.8* | i
CN(C)S(=O)(=O)c1cccc(NC(=O)CC23CC4CC(CC(C4)C2)C3)c1 | 4.93 | i
O=C(Nc1nc2ccc(F)cc2s1)c1ccccn1 | 16* | i
CC(C)CN(CCOc1cccc(N2C(=O)C3=C(CCCC3)C2=O)c1)CC(C)C | . | i
CCN(Cc1ccccc1)C(c1ccc(C)cc1)c1nnnn1C(C)(C)C (stereo not given) | -10.5 | -10.5*
COc1ccc(-n2nc(N)c(C(N)=O)n2)cc1 | 1.73 | i
C=CCOc1c(CNc2ccc(S(N)(=O)=O)cc2)cccc1OC | 1.39 | i
Cc1ccc(C)n1-c1sc2c(c1C#N)CCC(C)C2 (stereo not given) | -7.85 | -7.85*
COc1cc(NC(=O)c2ccnnc2)cc(C(=O)Nc2cccc(C(F)(F)F)c2)c1 | -5.79 | -5.79*
Cc1ccc(NC(=O)c2ccccc2OCC(=O)c2ccccc2)cc1 | . | i
CN(C)/C=C(\C#N)C(=O)c1cccc(Oc2ccc(Br)cc2)c1 | . | i
CC(C)SCCCOc1ccc(C(C)(C)C)cc1 | -5.81 | -5.81*
Cc1nc2scc(C)n2c(=O)c1S(=O)(=O)NCc1ccc(F)cc1 | 0.63 | i
CC1Cc2cc(S(=O)(=O)N3CCN(c4ccccc4F)CC3)ccc2N1C(=O)C1CC1 (stereo not given) | . | i
C=CCOc1c(Br)cc(CNc2ccc(NC(=O)C(C)C)cc2)cc1OCC | 8.32* | i
CC(=O)c1cccc(NC(=O)c2ccc(N(Cc3ccccc3)S(C)(=O)=O)cc2)c1 | 1.6 | i
Cc1[nH]c2ccc(C(=O)N3CCN(c4cccc(Cl)c4)CC3)cc2c1C | -6.19 | -6.19*
Cc1ccc(C(=O)Nc2cc3[nH]c(=O)oc3cc2C)cc1 | 0.69 | i
COc1cc(/C=N/N=C2/SCC(=O)N2c2ccc(O)cc2)ccc1O | 0.19 | i
COc1cc(-c2nc(-c3ccc4c(c3)-c3ccccc3S4(=O)=O)c(-c3ccccc3)[nH]2)cc(OC)c1OC | -7.01 | -7.01*
O=C(NCc1ccccc1)C(=O)Nc1nc(C23CC4CC(CC(C4)C2)C3)cs1 | 5.52* | i
Cc1cc(OCc2cc(C(=O)N(C)Cc3ccccn3)no2)cc(C)c1Cl | . | i
SMILES | KCNQ2 pot | KCNQ2 block
COc1ccc(N2CCN(c3oc(COc4ccc(Cl)cc4Cl)nc3C#N)CC2)cc1 | 0.01 | i
C=CCn1c(SCC(C)=O)nc2scc(-c3ccc(C)o3)c2c1=O | . | i
CCOc1ccc(S(=O)(=O)N2CCOCC2)cc1NC(=O)CN1C(=O)NC(CC)(c2ccccc2)C1=O (stereo not given) | . | i
Nc1c(C(=O)NCc2ccc(Cl)cc2)sc2nc3c(c(C(F)(F)F)c12)CCC3 | -6.07 | -6.07*
CCCSc1nc(N2CCOCC2)c2c(c1C#N)CC(C)(C)SC2 | 1.09 | i
CC(NC(=O)CC12CC3CC(CC(C3)C1)C2)C(=O)O (stereo not given) | 1.22 | i
Cc1cccc(Nc2nnc(SCC(=O)NC3CCCc4ccccc43)s2)c1C (stereo not given) | -5.92 | -5.92*
CCc1ccccc1NC(=O)C1(S(=O)(=O)c2ccc(C)cc2)CC1 | . | i
CCOC(=O)COc1ccc(S(=O)(=O)N2CCN(c3ccccc3)CC2)cc1 | 0.45 | i
O=C(/C=C/c1ccc(Br)cc1)c1ccco1 | . | i
CC(C)(C)c1ccc(CN(Cc2ccccc2)C(c2ccccn2)c2nnnn2C(C)(C)C)cc1 (stereo not given) | -9.41 | -9.41*
Cc1nn(C(=O)c2cccc([N+](=O)[O-])c2)c(C)c1Cl | . | i
CCCNC(=S)N1CCC(NC(=O)c2ccc(C)cc2)CC1 | -7.28 | -7.28*
Cc1onc(-c2ccccc2)c1C(=O)NC(=S)Nc1sc2c(c1C#N)CCCC2 | 2.63 | i
Nc1nc(Nc2ccccc2)nc2ccccc12 | 2.78 | i
Cc1oc2c(c1C(=O)O)C(=O)c1ccccc1C2=O | 0.13 | i
COC1=CC(=O)C(O)=C(CCCCCCC/C=C/CCCCCCCC2=C(O)C(=O)C=C(OC)C2=O)C1=O | -6.64 | -6.64*

Assay outcomes from PubChem.
